Test results from PubChem BioAssay AID588342 (National Center for Advancing Translational Sciences (NCATS), 2011).
About 25,000 (6.9%) of roughly 360,000 compounds were called active. Another 9% or so got no clear call; they are omitted. This is one part of a sample in which actives are shown more often than they occur. Values without a mark were called inactive. Calls come from the whole dose curve; as a rule, active = well fitted inhibition curve with a large enough effect; inconclusive = small, poorly fitted or top-dose-only effect; inactive = flat fitted curve, though single readings scatter.

Target: Luciferin 4-monooxygenase (Photinus pyralis) (UniProt P08659)
Sequence (P08659 whole entry, looked up): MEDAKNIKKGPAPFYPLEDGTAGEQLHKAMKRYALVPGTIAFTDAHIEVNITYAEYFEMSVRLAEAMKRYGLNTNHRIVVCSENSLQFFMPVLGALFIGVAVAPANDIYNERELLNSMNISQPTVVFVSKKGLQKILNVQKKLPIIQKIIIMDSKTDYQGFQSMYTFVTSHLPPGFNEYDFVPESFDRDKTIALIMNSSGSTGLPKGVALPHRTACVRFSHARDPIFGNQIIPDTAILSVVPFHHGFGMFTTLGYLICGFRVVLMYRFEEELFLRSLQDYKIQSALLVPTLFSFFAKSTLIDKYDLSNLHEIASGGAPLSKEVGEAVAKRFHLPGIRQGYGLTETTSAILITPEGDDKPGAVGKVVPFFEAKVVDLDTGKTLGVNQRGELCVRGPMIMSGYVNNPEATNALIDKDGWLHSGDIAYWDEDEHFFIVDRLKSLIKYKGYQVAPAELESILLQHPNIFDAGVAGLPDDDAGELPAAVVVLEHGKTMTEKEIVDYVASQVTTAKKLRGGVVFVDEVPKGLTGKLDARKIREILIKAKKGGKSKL
Assay: qHTS profiling assay for firefly luciferase inhibitor/activator using purifed enzyme and Km concentrations of substrates (counterscreen for miR-21 project); note: nearly all actives have a fitted effect of over 55% in size;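 for activity change, negative = inhibition: plate controls were vehicle for no effect and reference inhibitor for full effect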
Details: purified FLuc, luminescence inhibition; series mostly up to 57.5 µM; activity change, negative = inhibition: at the top concentration
Summary of the method: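 Purified P. pyralis luciferase (10nM final) with 10uM D-luciferin and 10uM ATP (Km levels) in 50mM Tris acetate pH 7.5, 10mM Mg acetate, 0.01% Tween-20, 0.05% BSA; qHTS 6-point titration, ~60 µM downward; luminescence read.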
Potency is the fitted concentration of half-maximal effect.

Compared with `CCOc1ccc(OCC(=O)Nc2c3c(nn2C(C)(C)C)CS(=O)(=O)C3)cc1`, `CCOC(=O)N1CCC(NC(=O)c2cnn(-c3cccc(C)c3)c2C2CCN(C(=O)OC(C)(C)C)CC2)CC1` is higher in “activity change, negative = inhibition” value: -17.5% for the first, 1.48% for the second.

First: COc1cccc(NC(=O)CN(C)C(=O)CSCc2nc3scc(-c4cccs4)c3c(=O)[nH]2)c1
Second: COc1cccc(/C=C2\SC(=N)N(c3ccc(F)cc3)C2=O)c1
The “activity change, negative = inhibition” value of the first is lower: -4.25% for the first, 2.74% for the second.

Compared with `CC(C)CC(NS(=O)(=O)c1ccc2c(c1)oc(=O)n2C)C(=O)NCc1ccccc1Cl` (stereo not drawn), `CCOC(=O)c1ccc(NC(=O)CCS(=O)(=O)c2ccc3c(c2)oc(=O)n3C)cc1` is higher in “activity change, negative = inhibition” value: -5.21% for the first, 1.12% for the second.

Going from `COc1ccccc1C(CNC(=O)c1ccc(C)c(S(=O)(=O)N2CCCCC2)c1)N(C)C` (stereo not drawn) to `Cc1ccc(Nc2ccc3cc(S(=O)(=O)N4CCCCC4)ccc3n2)cc1F`, the “activity change, negative = inhibition” value rises from -2.16% to 4.26%.

First: Fc1ccc(Nc2nc(SCc3ccccc3Cl)nc3ccccc23)cc1
Second: CC(C)(C)N1CC(c2nc3ccccc3n2Cc2ccc(F)cc2)CC1=O (stereo not drawn)
The “activity change, negative = inhibition” value of the first is lower: -16.5% for the first, -0.554% for the second.

First: COc1ccccc1NC(=O)c1ccc(N2CC3CC(C2)c2cccc(=O)n2C3)c(NC(=O)c2cccnc2)c1 (stereo not drawn)
Second: O=C(Nc1cc(Cl)cc(Cl)c1)c1ccc2c(c1)N(Cc1cccc(Cl)c1)C(=O)c1ccccc1S2=O (stereo not drawn)
The “activity change, negative = inhibition” value of the first is higher: 0.549% for the first, -1.73% for the second.

Compared with `COC(=O)c1cnn(-c2ccc(C(=O)Nc3ccc(OC(F)(F)F)cc3)cc2)c1N`, `O=C(O)c1ccc(/C=C2\SC(=S)N(NC(=O)c3ccc(Br)cc3)C2=O)cc1` is lower in “activity change, negative = inhibition” value: 2.78% for the first, -14.6% for the second.

First: O=C(CN1C(=O)S/C(=C\c2ccccc2Cl)C1=O)NC1C=CS(=O)(=O)C1 (stereo not drawn)
Second: O=C(c1ccc2c(c1)N(Cc1ccccc1)C(=O)c1ccccc1S2(=O)=O)N1CCCC1
The “activity change, negative = inhibition” value of the first is higher: -2.59% for the first, -5.91% for the second.

First: COc1ccccc1CCC(=O)NNC(=O)c1ccncc1
Second: COc1ccccc1OCCNC(=O)C(CCSC)NC(=O)COc1ccccc1 (stereo not drawn)
The “activity change, negative = inhibition” value of the first is lower: 0.895% for the first, 0.951% for the second.

Compared with `O=C1N(Cc2ccc3c(c2)OCO3)c2ccccc2C1(O)c1c[nH]c2ccccc12` (stereo not drawn), `Cc1ccccc1CS(=O)(=O)CC1Nc2ccc(C(=O)NCc3ccc(Cl)cc3)cc2NC1=O` (stereo not drawn) is higher in “activity change, negative = inhibition” value: 3.13% for the first, 3.69% for the second.

First: CC(C)(C)OC(=O)N[C@H](C(=O)OC(C)(C)C)c1ccc(Br)cc1
Second: CC(C)C(NC(=O)c1ccc(Cl)cc1)C(=O)O (stereo not drawn)
The “activity change, negative = inhibition” value of the first is higher: 4.47% for the first, -0.225% for the second.

Going from `O=C1c2ccccc2C(=O)N1CCC#Cc1ccc2cc(C3(O)CCCCC3)oc(=O)c2c1` to `CC(C)(C)c1nc2ccccc2c(=O)n1N1C(=O)c2ccccc2C1=O`, the “activity change, negative = inhibition” value rises from 1.37% to 3.69%.

First: CCC(Sc1nc2n[nH]c(C)c2c(=N)n1-c1ccccc1Cl)C(=O)N(CC)CC (stereo not drawn)
Second: CCCNC(=O)CCc1c(C)nc2c(c(C)nn2-c2ccc(C)cc2)c1C
The “activity change, negative = inhibition” value of the first is higher: 5.14% for the first, -1.39% for the second.

First: CCCCOc1ccc(Cn2c(=O)oc3ccc(C)cc32)cc1OC
Second: CCN(CC)c1ccc(NS(=O)(=O)c2cc(-c3cc(C)no3)ccc2C)c(C)c1
The “activity change, negative = inhibition” value of the first is higher: -11.5% for the first, -13.7% for the second.

Going from `CC(C)=C1SC(N2CCN(c3cccc(C)c3)CC2)=NC1=O` to `CCOC(=O)c1c(C)[nH]c(C)c1S(=O)(=O)N(C)CC(=O)N1CCN(c2ccccc2)CC1`, the “activity change, negative = inhibition” value falls from 0.206% to -1.32%.

Compared with `CCn1c(=O)n(CC)c2cc(N3CCCC3)c(NC(=O)c3ccccc3Br)cc21`, `COc1ccc(CNC(=O)CCc2c(C)nn(-c3ccc(N4CCCC4)nn3)c2C)cc1` is higher in “activity change, negative = inhibition” value: 3.02% for the first, 3.1% for the second.

Compared with `Cc1occc1C(=O)NNC(=S)NCC(C)C`, `CCCC(=O)Nc1ccc2c(c1)nc(CCNC(=O)c1ccco1)n2C` is lower in “activity change, negative = inhibition” value: -0.662% for the first, -1.08% for the second.

Going from `CCOC(=O)N1CCN(Cc2nc3cc(NC(C)=O)ccc3n2C)CC1` to `CCC(=O)Nc1ccc2c(c1)nc(CCN1CCN(c3ccccn3)CC1)n2C`, the “activity change, negative = inhibition” value falls from 2.23% to 0.231%.

Compared with `Cn1c(CCN2CCCC2)nc2cc(NS(=O)(=O)c3ccccc3)ccc21`, `Cc1ccc(S(=O)(=O)Nc2nc(N)n(-c3ccccc3)n2)cc1` is lower in “activity change, negative = inhibition” value: 0.966% for the first, -15.3% for the second.

First: CC(C)CCNC(=O)CC1C(=O)N(Cc2ccccc2)C(C)c2nc3ccccc3n21 (stereo not drawn)
Second: Cn1c(CC(=O)Nc2ccccc2)nnc1SCC(=O)c1ccccc1
The “activity change, negative = inhibition” value of the first is higher: 6.94% for the first, 1.04% for the second.

Compared with `CCCN1CCN(CCCNC(=O)c2cnn(-c3ccc(C)cc3)c2-n2cccc2)CC1`, `Cc1cccc(C)c1-n1ncc(C(=O)NCCCN2CCCCC2)c1C1CCN(C(=O)OC(C)(C)C)CC1` is lower in “activity change, negative = inhibition” value: 1.38% for the first, -1.11% for the second.

Compared with `CC(C(=O)NC1CCCC1)N1CCN(S(=O)(=O)c2ccccc2Cl)CC1` (stereo not drawn), `CC1=C(C(=O)OCC2CCCCC2)C(c2c(F)cccc2Cl)CC(=O)N1` (stereo not drawn) is lower in “activity change, negative = inhibition” value: -0.449% for the first, -1.11% for the second.

Compared with `O=C(COc1coc(CN2CCN(c3ccccc3)CC2)cc1=O)Nc1ccccc1F`, `O=C(CSc1nc2c(c(=O)[nH]1)CN(Cc1ccc(F)cc1)CC2)Nc1ccccc1Cl` is lower in “activity change, negative = inhibition” value: -0.456% for the first, -0.468% for the second.

Compared with `Cc1cccc(C(CC(=O)NCC2(c3ccccc3)CCCC2)c2ccccc2)c1O` (stereo not drawn), `Cn1c(=O)c(C(=O)O)nn(-c2ccccc2)c1=O` is lower in “activity change, negative = inhibition” value: 1.15% for the first, -0.0194% for the second.

Going from `N#Cc1ccc(CSc2nnc3ccccn23)cc1` to `CCN(C(=O)CSc1nnc2ccccn12)C1CCS(=O)(=O)C1` (stereo not drawn), the “activity change, negative = inhibition” value rises from -0.254% to 0.52%.

With `Cc1ccc(-n2c(C)nnc2SCC(=O)NC2CC2)cc1` the “activity change, negative = inhibition” value was -4.89%.

For `COc1ccc(/C=C2\SC(=S)N(CC(=O)NNC(=O)c3ccncc3)C2=O)cc1`, the Potency was 5.36 µM (active).
In the case of `COc1cccc(/C=C2/SC(=S)N(CC(=O)NC3C=CS(=O)(=O)C3)C2=O)c1` (stereo not drawn), the Potency is reported as 6.75 µM (active).
With `COc1cc(C#Cc2ccc3cc(CCCO)oc(=O)c3c2)cc(OC)c1` the Potency was 4.78 µM (active).
In the case of `CCN1C(=O)/C(=C2\SC(N3CCCCC3)=NC2=O)c2ccccc21`, the Potency is reported as 3.38 µM (active).
With `CC(C)CNC(=S)NC(=O)c1ccc(Cl)cc1` the Potency was 12 µM (active).
In the case of `CC(=O)NCCc1nc2cc(NC(=O)c3ccccc3)ccc2n1C`, the Potency is reported as 16.9 µM (active).
With `Cn1c(CCN2CCCCCC2)nc2cc(NC(=O)Nc3ccccc3)ccc21` the Potency was 21.3 µM (active).
For `CCCNC(=O)c1c(Cl)cnn1-c1ccc(C)cc1`, the Potency was 9.53 µM (active).
`CC(C)(C)c1cc(=O)n2c(nc3ccccc32)[nH]1` was tested, and the Potency was 21.3 µM (active).
In the case of `Cc1ccc(C(=O)Nc2nc(N)n(-c3ccccc3)n2)cc1`, the Potency is reported as 23.9 µM (active).
With `Cc1ccc(-n2c(C)cc(C(=O)CSc3nnc4ccccn34)c2C)cc1` the Potency was 2.13 µM (active).
In the case of `O=C(CSc1nnc2ccccn12)c1ccccc1`, the Potency is reported as 23.9 µM (active).
